About 83,000 compounds went through this panel and 20% of them were active in at least one assay; those are over-represented in the sample as a whole.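 96-well plates, one dose, 48 hours. Percent growth reported; active if below 10.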 Calls of active or inactive are those of the source.
How the values were obtained:
Experiment in all cases: NCI-60 one-dose screen, 48 h (100 = growth as untreated, 0 = no growth, -100 = all killed)
Conditions in all cases: 10 µM unless noted
SR leukemia = system: SR leukemia
RPMI-8226 leukemia = system: RPMI-8226 leukemia
OVCAR-8 ovarian = system: OVCAR-8 ovarian
OVCAR-5 ovarian = system: OVCAR-5 ovarian
OVCAR-4 ovarian = system: OVCAR-4 ovarian
SK-OV-3 ovarian = system: SK-OV-3 ovarian
IGROV1 ovarian = system: IGROV1 ovarian
OVCAR-3 ovarian = system: OVCAR-3 ovarian
HS 578T breast = system: HS 578T breast
NCI/ADR-RES ovarian = system: NCI/ADR-RES ovarian
T-47D breast = system: T-47D breast
BT-549 breast = system: BT-549 breast
MDA-MB-435 melanoma = system: MDA-MB-435 melanoma
SW-620 colon = system: SW-620 colon
MCF7 breast = system: MCF7 breast
HCT-116 colon = system: HCT-116 colon
HCC-2998 colon = system: HCC-2998 colon
KM12 colon = system: KM12 colon

Measured: growth

CCN1CCC2(CC1)NC(=O)c1c(c3ccc(Cl)c(Cl)c3n1C)C2C#N (stereo not drawn)
active: MDA-MB-435 melanoma -59.9% | HCC-2998 colon -5.34%
inactive: SR leukemia 26.5% | RPMI-8226 leukemia 16.6% | OVCAR-8 ovarian 76.9% | OVCAR-5 ovarian 74.3% | OVCAR-4 ovarian 63.8% | SK-OV-3 ovarian 87.6% | IGROV1 ovarian 55.8% | OVCAR-3 ovarian 56.2% | HS 578T breast 53.8% | NCI/ADR-RES ovarian 63.4% | T-47D breast 75% | BT-549 breast 37.2% | SW-620 colon 37.6% | MCF7 breast 35% | HCT-116 colon 14% | KM12 colon 41.2%

COc1ccc(SC2c3ccc(C)cc3Oc3nc(N)c(C#N)c(N)c32)cc1 (stereo not drawn)
inactive: SK-OV-3 ovarian 44.9%
active: SR leukemia -28% | RPMI-8226 leukemia -34.2% | OVCAR-8 ovarian -89.1% | OVCAR-5 ovarian 5.64% | OVCAR-4 ovarian -93.5% | IGROV1 ovarian -82.8% | OVCAR-3 ovarian -93.7% | HS 578T breast 3.13% | NCI/ADR-RES ovarian 1.24% | T-47D breast -34.5% | BT-549 breast -72.9% | MDA-MB-435 melanoma -69.6% | SW-620 colon -65.2% | MCF7 breast -48.6% | HCT-116 colon -64.4% | HCC-2998 colon -78.9% | KM12 colon 3.92%

CC(C)C[C@@H](NC(=O)[C@@H](Cc1ccccc1)NC(=O)c1cnccn1)B1Oc2ccc(C[C@H](NC(=O)[C@H](Cc3ccc4c(c3)OB([C@@H](CC(C)C)NC(=O)[C@@H](Cc3ccccc3)NC(=O)c3cnccn3)O4)NC(=O)[C@@H](N)CC3CCC4OB([C@@H](CC(C)C)NC(=O)[C@@H](CC5CCCCC5)NC(=O)C5CNCCN5)OC4C3)C(=O)NCCCC[C@@H]3NC(=O)[C@@H](Cc4ccccc4)NC(=O)[C@H](CC(=O)O)NC(=O)CNC(=O)[C@H](CCCNC(=N)N)NC3=O)cc2O1 (stereo partly drawn)
active: SR leukemia 1.49% | RPMI-8226 leukemia 0.76% | OVCAR-8 ovarian -45.3% | OVCAR-5 ovarian -31% | OVCAR-4 ovarian -26.7% | SK-OV-3 ovarian -30% | IGROV1 ovarian -8.65% | OVCAR-3 ovarian -49.3% | HS 578T breast 5.06% | NCI/ADR-RES ovarian -8.71% | T-47D breast -57.8% | BT-549 breast -66.8% | MDA-MB-435 melanoma -74.7% | SW-620 colon -49.5% | MCF7 breast -43.9% | HCT-116 colon -69.2% | HCC-2998 colon -95.7% | KM12 colon -51.5%

CN1CCN(Cc2ccc(NC(=O)c3cncc(C#Cc4cncn5ccnc45)c3)cc2C(F)(F)F)CC1
active: HCT-116 colon 7.73%
inactive: SR leukemia 40.8% | RPMI-8226 leukemia 54.9% | OVCAR-8 ovarian 68.8% | OVCAR-5 ovarian 48.4% | OVCAR-4 ovarian 48.5% | SK-OV-3 ovarian 88.9% | IGROV1 ovarian 20.4% | OVCAR-3 ovarian 83.8% | HS 578T breast 69.6% | NCI/ADR-RES ovarian 93.6% | T-47D breast 98.9% | BT-549 breast 60.8% | MDA-MB-435 melanoma 36.2% | SW-620 colon 32.2% | MCF7 breast 55.9% | HCC-2998 colon 47.6% | KM12 colon 19.7%

COc1cc(/C=C/C(=O)c2cccnc2Nc2ccc(F)cc2)cc(OC)c1OC
inactive: OVCAR-5 ovarian 35.8% | OVCAR-4 ovarian 61.6% | SK-OV-3 ovarian 42% | IGROV1 ovarian 91.7% | OVCAR-3 ovarian 16.1% | HS 578T breast 24.9% | T-47D breast 61.4% | BT-549 breast 39.5% | MDA-MB-435 melanoma 28.4% | SW-620 colon 21.6% | HCT-116 colon 13.9% | HCC-2998 colon 21.7% | KM12 colon 24.6%
active: SR leukemia 2.85% | RPMI-8226 leukemia 1.24% | OVCAR-8 ovarian 1.62% | NCI/ADR-RES ovarian 8.54% | MCF7 breast 8.82%

CN(C)CCN1C(=O)c2cccc3c(N)ccc(c23)C1=O
active: SR leukemia -19.2% | RPMI-8226 leukemia 4.13% | T-47D breast -2.59% | MCF7 breast -11.3%
inactive: OVCAR-8 ovarian 18.1% | OVCAR-5 ovarian 36.5% | OVCAR-4 ovarian 41.6% | SK-OV-3 ovarian 32.2% | IGROV1 ovarian 27.6% | OVCAR-3 ovarian 21.8% | HS 578T breast 56.8% | NCI/ADR-RES ovarian 40% | BT-549 breast 89.9% | MDA-MB-435 melanoma 39.6% | SW-620 colon 26.6% | HCT-116 colon 15.9% | HCC-2998 colon 48.1% | KM12 colon 28.1%

CCN(CC)S(=O)(=O)c1ccc(OC)c(NC(=O)c2[nH]c(C)c3c2CCCCC3=O)c1
inactive: SR leukemia 43.4% | RPMI-8226 leukemia 16.7% | OVCAR-8 ovarian 41.1% | OVCAR-5 ovarian 54.1% | OVCAR-4 ovarian 49.5% | SK-OV-3 ovarian 20.4% | IGROV1 ovarian 24.8% | OVCAR-3 ovarian 39% | HS 578T breast 16.4% | NCI/ADR-RES ovarian 40.2% | T-47D breast 16.6% | BT-549 breast 59.8% | MDA-MB-435 melanoma 31.3% | SW-620 colon 67% | MCF7 breast 19% | HCT-116 colon 33.7% | HCC-2998 colon 42.3% | KM12 colon 47.9%

O=C1OC(c2ccccc2)C(O)=C1c1ccccc1 (stereo not drawn)
inactive: SR leukemia 109% | RPMI-8226 leukemia 96.5% | OVCAR-8 ovarian 100% | OVCAR-5 ovarian 99.2% | OVCAR-4 ovarian 121% | SK-OV-3 ovarian 115% | IGROV1 ovarian 111% | OVCAR-3 ovarian 102% | HS 578T breast 110% | NCI/ADR-RES ovarian 116% | T-47D breast 111% | BT-549 breast 111% | MDA-MB-435 melanoma 105% | SW-620 colon 110% | MCF7 breast 95.4% | HCT-116 colon 107% | HCC-2998 colon 127% | KM12 colon 95.7%

COc1ccc(NC(=O)c2ccc(/C=C/C(=O)c3ncc[nH]3)cc2)cc1
inactive: SR leukemia 13.4% | RPMI-8226 leukemia 16.7% | OVCAR-8 ovarian 64.7% | OVCAR-5 ovarian 107% | OVCAR-4 ovarian 82.5% | SK-OV-3 ovarian 96.9% | IGROV1 ovarian 78% | OVCAR-3 ovarian 31.1% | HS 578T breast 94.7% | NCI/ADR-RES ovarian 77.4% | T-47D breast 68.5% | BT-549 breast 78.8% | MDA-MB-435 melanoma 67.1% | SW-620 colon 34.5% | MCF7 breast 25.1% | HCT-116 colon 71.5% | HCC-2998 colon 83.9% | KM12 colon 27.5%

COc1ccc(-c2nn(-c3ccc(Cl)cc3)cc2-c2nc3ccccc3[nH]2)cc1
inactive: SR leukemia 80.3% | RPMI-8226 leukemia 93.9% | OVCAR-8 ovarian 105% | OVCAR-5 ovarian 110% | OVCAR-4 ovarian 88% | SK-OV-3 ovarian 101% | IGROV1 ovarian 71.4% | OVCAR-3 ovarian 94% | HS 578T breast 93% | NCI/ADR-RES ovarian 102% | T-47D breast 87.9% | BT-549 breast 113% | MDA-MB-435 melanoma 97.7% | SW-620 colon 84.6% | MCF7 breast 74.3% | HCT-116 colon 87% | HCC-2998 colon 109% | KM12 colon 102%

CCCCCCN(CCCCCC)CCC(O)c1ccc2ccccc2c1 (stereo not drawn)
active: SR leukemia 0.428% | RPMI-8226 leukemia 7.65%
inactive: OVCAR-8 ovarian 73.4% | OVCAR-5 ovarian 69.5% | OVCAR-4 ovarian 45.7% | SK-OV-3 ovarian 83.5% | IGROV1 ovarian 59.6% | OVCAR-3 ovarian 69.7% | HS 578T breast 69.1% | NCI/ADR-RES ovarian 58% | T-47D breast 34.4% | BT-549 breast 74.7% | MDA-MB-435 melanoma 68.3% | SW-620 colon 48.2% | MCF7 breast 26.6% | HCT-116 colon 24.3% | HCC-2998 colon 44.6% | KM12 colon 56.2%

COc1ccc(-n2nc(C)c3c(Nc4ccc(NC(=O)Nc5cccc(C(F)(F)F)c5)cc4)ncnc32)cc1
active: RPMI-8226 leukemia -10.9% | OVCAR-8 ovarian 2.63% | OVCAR-5 ovarian 2.66% | OVCAR-4 ovarian 7.24% | IGROV1 ovarian 7.48% | OVCAR-3 ovarian -31.6% | HS 578T breast -6.67% | NCI/ADR-RES ovarian 4.85% | T-47D breast -13.9% | MDA-MB-435 melanoma 6.96% | MCF7 breast 2.15% | HCT-116 colon 1.52% | KM12 colon 2.78%
inactive: SR leukemia 21.2% | SK-OV-3 ovarian 16.9% | BT-549 breast 25.2% | SW-620 colon 12.4% | HCC-2998 colon 14.1%

C#Cc1cccc(NC(=O)c2ccccc2NC(=O)CCl)c1
inactive: SR leukemia 62.1% [8.25 µM] | RPMI-8226 leukemia 99.5% [8.25 µM] | OVCAR-8 ovarian 60.6% [8.25 µM] | OVCAR-5 ovarian 118% [8.25 µM] | OVCAR-4 ovarian 82.3% [8.25 µM] | SK-OV-3 ovarian 95.2% [8.25 µM] | OVCAR-3 ovarian 90.6% [8.25 µM] | HS 578T breast 69.3% [8.25 µM] | NCI/ADR-RES ovarian 81.1% [8.25 µM] | T-47D breast 77.7% [8.25 µM] | BT-549 breast 61.6% [8.25 µM] | MDA-MB-435 melanoma 89.9% [8.25 µM] | SW-620 colon 79.5% [8.25 µM] | MCF7 breast 67.9% [8.25 µM] | HCT-116 colon 49.4% [8.25 µM] | HCC-2998 colon 99.2% [8.25 µM] | KM12 colon 99.7% [8.25 µM]
active: IGROV1 ovarian -26.1% [8.25 µM]

CN(C)c1ccc(N=Nc2ccc(Br)cn2)c(O)c1
active: SR leukemia 3.15% | OVCAR-4 ovarian 1.05%
inactive: RPMI-8226 leukemia 11.9% | OVCAR-8 ovarian 15.5% | OVCAR-5 ovarian 59.6% | SK-OV-3 ovarian 25.9% | IGROV1 ovarian 16% | OVCAR-3 ovarian 14.8% | HS 578T breast 64% | NCI/ADR-RES ovarian 12.8% | T-47D breast 30.2% | BT-549 breast 38.2% | MDA-MB-435 melanoma 33% | SW-620 colon 26.1% | MCF7 breast 10.4% | HCT-116 colon 25.5% | HCC-2998 colon 34.3% | KM12 colon 26.7%

CCOC(=O)c1c(CN2CCN(C)CC2)nc2ccc(Cl)cc2c1-c1ccccc1
inactive: RPMI-8226 leukemia 25.5% | OVCAR-8 ovarian 84% | OVCAR-5 ovarian 69% | OVCAR-4 ovarian 79.4% | SK-OV-3 ovarian 90.7% | IGROV1 ovarian 50.1% | OVCAR-3 ovarian 76.8% | HS 578T breast 61% | NCI/ADR-RES ovarian 68.7% | T-47D breast 74.3% | BT-549 breast 58.5% | MDA-MB-435 melanoma 53.5% | SW-620 colon 94.8% | MCF7 breast 47.6% | HCT-116 colon 63.7% | KM12 colon 76.2%
active: SR leukemia -2.55% | HCC-2998 colon -0.061%

Cn1c(=O)[nH]c(=O)c2nc(CCC(=O)NCCC(=O)O)c(=O)[nH]c21
inactive: SR leukemia 113% | RPMI-8226 leukemia 111% | OVCAR-8 ovarian 101% | OVCAR-5 ovarian 106% | OVCAR-4 ovarian 106% | SK-OV-3 ovarian 101% | IGROV1 ovarian 98.6% | OVCAR-3 ovarian 113% | HS 578T breast 89.8% | NCI/ADR-RES ovarian 105% | T-47D breast 98.8% | BT-549 breast 105% | MDA-MB-435 melanoma 101% | SW-620 colon 101% | MCF7 breast 103% | HCT-116 colon 109% | HCC-2998 colon 98.3% | KM12 colon 102%

— PubChem BioAssay (NCI)
